This is an account of results in PubChem BioAssay (NCI).

The structures appear in SMILES notation. Where “and” joins values, the source holds several entries; their conditions need not be identical. Equal entries are not always repeated. Compounds without any hit were thinned out: in the full panel of roughly 83,000, 20% have a hit.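 48-hour exposure, single concentration, 96-well plates; percent growth endpoint where 0 means no net growth. Active: below 10.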 Unmarked numbers belong to inactive results. Calls of active or inactive are those of the source.

The test system of this test is MDA-MB-468 breast. Briefly: NCI-60 one-dose screen, 48 h (100 = growth as untreated, 0 = no growth, -100 = all killed). The settings on record: 10 µM unless noted.
On to `CNC(=O)NCC1OC(n2cnc3c(NC(=O)Nc4ccccc4)ncnc32)C(O[Si](C)(C)C(C)(C)C)C1O[Si](C)(C)C(C)(C)C` (stereo unspecified), for which the growth was 35.8%. `COc1ccc(C(=O)/C=C/c2ccc(OCc3ccc(C)cc3)c(OC)c2)cc1OC`: the growth is 49.9%.

For `O=C(CBr)OCc1ccc([N+](=O)[O-])o1`, the growth is 109%. With `C#C[C@]1(O)CC[C@H]2[C@@H]3CC=C4c5sc(C6CCOCC6)nc5CC[C@]4(C)[C@H]3CC[C@@]21C` the figure was 68.5%; with `C=C1C(=O)O[C@H]2[C@H]1CC/C(COC(=O)NCc1ccc(Cn3c(=O)sn(CCI)c3=O)cc1)=C\CC[C@@]1(C)O[C@@H]21`, -37.1% (active); with `CCOC(=O)c1cc(C(=O)c2cc(OC)cc(OC)c2)n2ccccc12`, 30.2%. `Cc1cc(N)n(S(=O)(=O)c2oc(-c3ccccc3)nc2C#N)n1`: the growth is 72.9%.

Take `COc1ccc(C(=O)c2sc3nc4c(cc3c2N)CCCC4)cc1OC`: the growth is -5.94% (active). The figure for `CC(C)c1ccc(Nc2ccc3c(OCCCN4CCN(C)CC4)cccc3n2)cc1` is 66%.

For `N#Cc1ccc(O)c(C2=NCC(c3cccc(Oc4ccccc4)c3)O2)c1` (stereo unspecified), the growth was 27%.

Regarding `NC(=S)N/N=C/c1ccc(Cl)cc1`, the growth was 97.3%. The figure for `O=C(/C=C(/C=C/c1csc2ccccc12)OB(F)F)/C=C/c1csc2ccccc12` is -3.4% (active); for `COc1ccc2c(c1)sc1nc(-c3ccccc3)c(-c3cccc4ccccc34)n12` it is 11.5%; for `NC(=O)c1c(NC(=O)c2ccc3c(c2)OCO3)sc2c1CCC(=O)C2` it is -35.3% (active). For the molecule `CCCCCCC/C(=N\N=C(N)N)c1ccc(O)cc1`, the growth is -79.7% (active). The figure for `CCOC(=O)C1OC1c1ccccc1` (stereo unspecified) is 106%; for `CN1CCN(Cc2ccc(NC(=O)c3cncc(C#Cc4cnc5ccc(OCC6(C)COC6)nn45)c3)cc2C(F)(F)F)CC1` it is -73.8% (active). The figure for `COc1cccc(CNc2nnc(C)c(C)n2)c1O` is 91.7%. The figure for `O=C(/C=C/C12c3ccccc3C(c3ccccc31)C1C(=O)NC(=O)C12)c1ccccn1` (stereo unspecified) is -13.1% (active). For the molecule `COc1ccc(/C=N\Nc2nc(SCCC(C)C)nc(-c3ccc(OC)cc3)c2C#N)cc1`, the growth was 35.9%. With `Cn1c2ccccc2c2nn(Cc3ccccc3)c(=O)nc21` the figure was 106%; with `Cc1ccc(NC(=O)/C=N/O)cc1C`, 62.4%. The figure for `N=C(N)N=Nc1ccc(NN=C(N)N)c2ccccc12` is -27.2% (active); for `NC(=O)CC1C=CCC1` (stereo unspecified) it is 111%. With `CC(C)CCN(CCC(C)C)CC(O)c1cc2c(c3ccccc13)CCCC2` (stereo unspecified) the figure was 54%; with `Nc1cc2c(cc1N)-c1ccccc1C2`, 89.4% and 97.8%.
